Results filed as inconclusive are left out. Where a call stands in place of a potency, no number is given. Values without a mark were called inactive. Active and inactive are the calls of the source. Calls follow the shape of the dose curve; as a rule, active = well fitted inhibition curve with a large enough effect in the signal ratio in the repeat runs, with a control signal flat; inconclusive = weak or mixed curves, or effect the other way; inactive = flat fitted curve, though single readings scatter; the % refers to the signal ratio.
Potency is read from the fitted curve at half-maximal effect.

D(2) dopamine receptor (Homo sapiens), sequence (P14416 whole entry, looked up): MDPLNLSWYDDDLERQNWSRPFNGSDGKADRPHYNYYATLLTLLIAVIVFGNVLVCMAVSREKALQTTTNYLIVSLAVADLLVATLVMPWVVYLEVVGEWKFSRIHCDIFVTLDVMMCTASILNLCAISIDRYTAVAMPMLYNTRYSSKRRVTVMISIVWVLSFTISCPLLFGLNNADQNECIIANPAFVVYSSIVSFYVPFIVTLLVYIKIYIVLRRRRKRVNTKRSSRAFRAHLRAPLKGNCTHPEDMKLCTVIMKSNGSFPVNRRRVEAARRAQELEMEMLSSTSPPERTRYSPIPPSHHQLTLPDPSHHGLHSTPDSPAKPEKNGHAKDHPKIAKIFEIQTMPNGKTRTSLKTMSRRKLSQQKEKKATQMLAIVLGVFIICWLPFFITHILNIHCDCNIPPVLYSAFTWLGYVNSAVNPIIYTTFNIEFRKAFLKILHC

The assay concerns the target D(2) dopamine receptor (Homo sapiens) (UniProt P14416). The assay is described as follows: Dopamine D2 receptor (DRD2) small molecule antagonists, cell-based qHTS assay (AID 1963595). The following applies: HEK293-DRD2 cAMP HTRF antagonist mode; series mostly up to 92.4 µM. The source says:
National Center for Advancing Translational Sciences [NCATS]
Division of Preclinical Innovation [DPI]
U.S. Environmental Protection Agency [EPA]
National Institutes of Environmental Health Sciences [NIEHS]
National Toxicology Program [NTP]
U.S. Food and Drug Administration [FDA]
DRD2 is the D2 subtype of the dopamine receptor, which is coupled to Gi subtype of G protein-coupled receptor. This G protein-coupled receptor inhibits adenylyl cyclase activity. The DRD2-HEK293 cell line stably expressing D2 dopamine receptor can be used for screening agonists and antagonists of interactions between D2 and its ligands. The Hek293-DRD2 cAMP assay is based on HTRF technology. It measures changes of cAMP accumulation in response to Gi coupled GPCR activation or inhibition.
Tox21 Assay Protocol Summary:
DRD2-Hek293 cells were dispensed at 600 cells/3uL/well in 1536-well white plates using a Multidrop Dispenser. After the assay plates were incubated at a 37 C/5% CO2 incubator for 24 h, 1 uL of Ro20-1724 at final concentration of 0.1 mM was transferred to the assay plate by a Flying Reagent Dispenser. Following Ro20-1724 addition, 23 nL of compound dissolved in DMSO, positive controls or DMSO only was added to the assay plates via Wako pintool station. The assay plates were incubated at room temperature for 10 min. Next, 1 uL of mixture of NKH477 (final concentration at 200 nM) and quinpirole (final concentration at 12 nM) was added into the plates. After the assay plates were incubated at room temperature for an additional 30 min, 2.5 ul/well of cAMP-d2 and 2.5 ul/well of anti-cAMP-cryptate were added respectively into the assay plates using a Flying Reagent Dispenser. The plates were incubated at room temperature for 1 h. The fluorescence intensity in the plates was measured at 340 nm excitation and 665 & 620 nm emission by an Envision plate reader.
For orientation: In qHTS, concentration-response curves come from the screen itself.
For `CCN(CC)CCNC(=O)c1cc(S(C)(=O)=O)ccc1OC`, the Potency was 15000 nM (active). For `CC(C)Cc1nccs1`, the Potency entry is “inactive”. `COc1ccccc1N1CCN(CCCCNC(=O)c2ccc(-c3ccc(C(C)=O)cc3)cc2)CC1`: the Potency is 750 nM (active).

Consider `Cc1scc2c1N(C(=O)CN1CCN(C)CC1)c1ccccc1NC2=O`, for which the Potency result was “inactive”.

On to `C[N+]1(CC2COC(c3ccccc3)(c3ccccc3)O2)CCCCC1` (stereo not given), for which the activity change, negative = inhibition was 7.28% [at 18.9 µM]. Turning to `C=C[C@@H](C)CCC=C(C)C`, the Potency result is “inactive”. Still for that read-out and setting: the entry for `CC(COC(C)(C)C)OCCCO` (stereo not given) is “inactive”; for `CCCCCCCCCCCSCC(=O)O` it is “inactive”. Still for that read-out and setting: the entry for `O=S1OCCO1` is “inactive”. Turning to `Nc1nc2c(ncn2CCC(CO)CO)c(=O)[nH]1`, the Potency entry is “inactive”.

Consider `CC(=O)N(CC(=O)N(C)C)c1ccccc1`, for which the Potency entry is “inactive”. Still for that read-out and setting: the entry for `CCCN(CCC)C(=O)C(CCC(=O)O)NC(=O)c1ccccc1` (stereo not given) is “inactive”; for `CCCCOC(=O)/C=C\C(=O)OCCCC` it is “inactive”; for `C1=CCCC1` it is “inactive”.

As to `O=C1Nc2cc(Cl)ccc2Oc2ccccc21`, the Potency result was “inactive”. On the same count and under the same terms, with `O=C(CCCCC(=O)Nc1c(I)cc(I)c(C(=O)O)c1I)Nc1c(I)cc(I)c(C(=O)O)c1I` the entry was “inactive”; with `C[Si]1(C)N[Si](C)(C)N[Si](C)(C)N1`, “inactive”. For `Cc1ccccc1CCO`, the Potency result is “inactive”. Still for that read-out and setting: with `NS(=O)(=O)c1cc2c(cc1Cl)NC(C(Cl)Cl)NS2(=O)=O` (stereo not given) the entry was “inactive”.

For `O=Cc1c2ccccc2c(Cl)c2ccccc12`, the Potency entry was “inactive”. Same read-out and setting: with `CCCCOC(=O)CC` the entry was “inactive”; with `C/C(=C\C(C)CC(C)CC(C)C)C1CC(=O)OC1=O` (stereo not given), “inactive”. Same read-out and setting: with `COC(=O)CCc1ccc(OCC(O)CNC(C)C)cc1` (stereo not given) the entry was “inactive”; with `Cc1nc2n(c(=O)c1CCN1CCC(C(=O)c3ccc(F)cc3)CC1)CCS2`, 66.8 nM (active). In the case of `O=[N+]([O-])c1cccc(I)c1`, the Potency entry was “inactive”.

As to `O=C(O)c1ccccc1C(=O)Nc1ccc(S(=O)(=O)Nc2nccs2)cc1`, the Potency entry is “inactive”. Consider `CC(C)(C)OC(=O)N1C[C@@H](F)C[C@H]1C(=O)O`, for which the Potency result was “inactive”. As for `CC(C)C(=O)OCc1cccc(OC(=O)[C@@H]2N3C(=O)[C@@H](NC(=O)Cc4ccccc4)[C@H]3SC2(C)C)c1`, the Potency entry is “inactive”. Regarding `C[C@H](CCC(=O)O)[C@H]1CC[C@H]2[C@@H]3[C@H](O)C[C@@H]4C[C@H](O)CC[C@]4(C)[C@H]3C[C@H](O)[C@]12C`, the Potency entry was “inactive”. The same measure, in the same setting: the entry for `CCCCCCCCCCCCCCCCCC(=O)OCCCCCCCCCCCCCC(C)C` is “inactive”. In the case of `CCn1cc(C(=O)O)c(=O)c2cc(F)c(N3CCN(C)CC3)cc21`, the activity change, negative = inhibition was 4.28% [at 18.9 µM]. For the compound `O=C(O)Cc1csc(-c2ccc(Cl)cc2)n1`, the Potency result was “inactive”. Same read-out and setting: the entry for `Clc1cc(Cl)nc(Cl)n1` is “inactive”; for `O=C(C1CCCCC1)N1CC(=O)N2CCCc3ccccc3C2C1` (stereo not given) it is “inactive”; for `CCC(CC)C(=O)O` it is “inactive”.

With `O=C1OCc2ccccc21`, the Potency entry is “inactive”. Same read-out and setting: with `CN(C)CCN(Cc1ccsc1)c1ccccn1` the entry was “inactive”; with `CCCCCCCCCI`, “inactive”; with `CC(=O)[C@H]1CC[C@H]2[C@@H]3C=CC4=CC(=O)CC[C@@]4(C)[C@@H]3CC[C@]12C`, “inactive”. Regarding `CC(C)(C)NCC(O)COc1cccc2c1CCC(=O)N2` (stereo not given), the Potency result is “inactive”.

These data come from PubChem BioAssay (Tox21).
